# hcDAF-12 act – H. contortus DAF-12 nuclear receptor activators, primary screen, cell-based, luminescence, HEK293, lit1-tk-luc reporter. HEK293 hcDAF-12 lit1-tk-luc reporter; 0% DMSO, 100% Δ7-dafachronic acid. activation, % at 6.8 µM. hit rate 1.4% among 370,000;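 active = activation above the mean of all tested compounds plus 3 SD, cut at about 5.5% in these data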;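 note: 100% = response to 3 µM Δ7-dafachronic acid high control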
# DAX1 inh-1 – DAX1 (NR0B1) inhibitors, primary screen, cell-based, HEK293, Gal4-DAX1, luciferase luminescence; Nuclear receptor subfamily 0 group B member 1 (Homo sapiens), P51843; HEK293 Gal4-DAX1 luciferase reporter; inhibition, % at 6.75 µM; hit rate 0.99% among 340,000; AID 504766, 2011;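 active = inhibition above the mean over all tested compounds plus 3 SD, cut at about 4.2% in these data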;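 note: 0% = DAX1-transfected cells with DMSO and 100% = empty-vector control cells with DMSO; inhibition shows as a rise in luminescence from relieved DAX1 repression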
# Target sequence (P51843 207-470 limits assumed): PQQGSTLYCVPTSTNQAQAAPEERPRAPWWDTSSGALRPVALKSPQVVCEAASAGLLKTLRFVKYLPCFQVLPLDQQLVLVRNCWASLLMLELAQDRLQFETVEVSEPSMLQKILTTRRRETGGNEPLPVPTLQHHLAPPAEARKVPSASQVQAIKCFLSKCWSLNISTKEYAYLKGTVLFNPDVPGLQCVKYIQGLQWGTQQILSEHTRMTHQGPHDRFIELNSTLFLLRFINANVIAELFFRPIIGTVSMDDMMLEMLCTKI
# hgDAF-12 ag – H. glycines DAF-12 receptor agonists, primary screen, cell-based, luminescence, HEK293, GAL4 fusion, UAS-luciferase; AID 687014, 2013; activation, % at 6.8 µM; Nuclear hormone receptor DAF-12 (Heterodera glycines), GAL4 fusion; HEK293 GAL4-hgDAF12 UAS-luciferase reporter, agonist luminescence; normalized to butyrate control; hit rate 1.8% among 370,000;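 active = activation above a cutoff set at the mean of all screened compounds plus 3 SD, cut at about 10% in these data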;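 note: 0% = DMSO wells and 100% = sodium butyrate wells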
# DAX1 inh-2 – DAX1 (NR0B1) inhibitors on StAR promoter, primary screen, cell-based, luminescence, SF-1 (NR5A1), full-length DAX-1; HEK293T StAR-luciferase reporter, SF-1/DAX-1 repression relief; inhibition, % at 6.8 µM; hit rate 1.1% among 370,000;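 active = inhibition above the mean over all tested compounds plus 3 SD, cut at about 3.6% in these data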;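 note: 0% = DAX-1 cells with DMSO and 100% = cells lacking DAX-1 with DMSO; higher inhibition means more luminescence from relief of DAX-1 repression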
# ssDAF12 agonist – S. stercoralis DAF-12 nuclear receptor activators, primary screen, cell-based, luminescence, HEK293, GRIP1 co-expression, lit1-tk-luc. hit rate 1% among 370,000. HEK293 ssDAF-12/GRIP1 lit1-tk-luc reporter; % of 3 µM dafachronic acid response. Nuclear hormone receptor DAF-12 (Strongyloides stercoralis). activation, % at 6.8 µM;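 active = activation above the mean over all tested compounds plus 3 SD, cut at about 0.9% in these data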;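 note: 0% = DMSO-only wells and 100% = 3 µM delta7-dafachronic acid wells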
# DAX1 conf – DAX1 (NR0B1) inhibitors relieving SF-1 repression, confirmation, cell-based, luminescence, HEK293T, full-length DAX-1, SF-1 activated StAR promoter | inhibition, % at 6.8 µM | HEK293T StAR-promoter luciferase reporter, SF-1/DAX-1 repression | hit rate 87% among 2,400 | AID 652134, 2013 | shares compounds with DAX1 inh-2;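 active = inhibition above the average of every tested compound plus 3 SD, cut at about 3.8% in these data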;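 note: 0% = DAX-1 cells with DMSO and 100% = no DAX-1 control cells with DMSO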
# SF1 AF2mut Luc – StAR reporter signal changes without DAX1, counter-screen for DAX1 inhibitor project, cell-based, luminescence, AF-2 mutant SF-1, transactivation; hit rate 78% among 2,400; HEK293 StAR-luciferase, SF-1 AF2 mutant; shares compounds with DAX1 inh-2; inhibition, % at 6.8 µM;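 active = inhibition above the mean of all tested compounds plus 3 SD, cut at about 3% in these data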;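 note: 0% = DAX-1 transfected cells with DMSO and 100% = cells without DAX-1 with DMSO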
# * = called active by the depositor; . = no result given. Compounds with a hit are over-represented: about 4.1% of the library has one in this group of screens.
SMILES,hcDAF-12 act,DAX1 inh-1,hgDAF-12 ag,DAX1 inh-2,ssDAF12 agonist,DAX1 conf,SF1 AF2mut Luc
CCC(NC(=S)NCc1ccc(F)cc1)c1ccc(C(C)C)cc1 (stereo unspecified),-3,-1,-1,-2,-1,.,.
COc1ccc(/C=N\NC(=O)CN2CCN(Cc3ccccc3)CC2)cc1OCc1ccccc1,-2,.,3,-4,-2,.,.
O=C(CSc1nnc(-c2ccncc2)n1Cc1ccco1)Nc1ccccc1Cl,-2,1,-1,0,-1,.,.
CCCC1CCC2(CC1)CCC2OC(=S)Nc1ccc(Cl)cc1 (stereo unspecified),3,.,0,.,-2,.,.
O=C1NCCc2c1[nH]c1ccccc21,-2,1,-1,0,-1,.,.
Cc1ccc(C)c(OCc2cc(C(=O)N3CCN(c4ccccc4)CC3)no2)c1,4,1,9,6.3*,0,5.3*,4.8*
COc1ccc(C(CNC(=O)c2cccc(NC(=O)c3cccs3)c2)N2CCCC2)cc1 (stereo unspecified),1,1,2,4.5*,-1,6.4*,3.7*
Cc1ccc2[nH]c(C(=O)Nc3ccc(F)cc3)cc2c1,-1,0,3,0,-1,.,.
COc1ccc(-c2oc3cc(O)c(OC)c(O)c3c(=O)c2OC)cc1O,2,-1,-3,7.9*,1,16*,-9
CCOC(=O)N1CCN(C(=O)c2ccc3oc(CCCc4ccccc4)nc3c2)CC1,3,2,8,5.2*,-1,6.0*,2
Cc1cc(NC(=O)CSc2ccc(-c3ccc(Br)cc3)nn2)no1,3,1,7,5.3*,0,0,0
Cc1ccc(NC(=O)c2ccc3snnc3c2)cc1C,3,1,7,6.5*,0,9.4*,0
Cc1ccc(C)c(OCc2cc(C(=O)N3CCN(C(=O)c4ccco4)CC3)no2)c1,4,1,8,6.4*,0,6.2*,4.1*
COc1ccccc1Nc1nnc(SCC2CCCCO2)s1 (stereo unspecified),6.0*,-1,11*,5.7*,0,4.5*,1
Cn1nc(-c2ccc(Cl)cc2)c2cc(C(=O)NCC3CCCO3)sc21 (stereo unspecified),1,-1,-1,0,0,.,.
Nc1ncnc(N)c1N=Nc1ccccc1,-2,1,0,1,-2,.,.
COc1ccc(NC(=O)CSc2nnc(-c3n[nH]c4c3CCC4)n2N)cc1,-1,.,0,-3,-2,.,.
COc1ccc(/C=C2\CC3(OC(=O)C4CCCC4)CCCN2C3)cc1 (stereo unspecified),1,.,-1,0,-1,.,.
CCCCn1c(=O)[nH]c(=O)c2c1nc(-c1ccccc1OC(F)F)n2C,-2,1,-3,0,-1,.,.
COc1cc([C@@H]2c3cc4c(cc3[C@H](O)[C@H]3COC(=O)[C@H]23)OCO4)cc(OC)c1OC,0,0,-4,12*,0,15*,-5
O=C(NNC(=O)C1CC(c2cccs2)=NO1)NC1CCCCC1 (stereo unspecified),-1,0,0,0,-1,.,.
CCOC(=O)N1CCN(C(=O)C[C@H]2C[C@@]3(C(=O)OC)C(=C[C@H](C(C)C)O[C@@H]3C3CC3)N(Cc3cccc4ccccc34)C2=O)CC1,-3,.,-5,-1,-1,.,.
O=C(C[n+]1ccc2ccccc2c1)c1ccc2ccc3ccccc3c2c1,1,.,2,5.3*,-1,-3,-1
Cc1ccc(NC(=O)CCc2ccccc2)cc1C,0,4,9,1,0,.,.

# Assay outcomes (PubChem BioAssay)
